Source: PubChem
The sample as a whole holds a higher share of hits than the screen did.
Giardia killer: Small Molecules that selectively kill Giardia lamblia: qHTS; Giardia lamblia trophozoite viability; activity change, % at 7.66 µM, hits read low; 0.15% of 340,000 active; AID 540267, 2011; in the data active means activity change below about -80%; inconclusive means between about -30% and that limit;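 further: parasites exposed to compound for two days anaerobically before the ATP read; on the % scale 0 is the no-effect control and ±100 the full control effect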
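Anaerobic 48 hrs incubation at 37 deg C of 100 trophozoites/well with test compounds; ATPLite 1-Step luminescence, 15-30 min RT, reports cellular ATP as viability.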
RORgamma inh: qHTS for inhibitors of ROR gamma transcriptional activity | 5.4% of 310,000 active | Potency, µM (series often up to 53.6 µM), for inactives: at the top dose activity change, negative = inhibition, actives largely listed as inhibitors | Drosophila S2 Gal4-RORgamma UAS-luciferase reporter, 20 h | AID 2551, 2010 | Nuclear receptor ROR-gamma (Mus musculus), P51450; further: potency means the concentration at half of the fitted maximal effect; on the % scale 0 is the no-effect control and ±100 the full control effect; nearly all actives have a fitted effect of over 60% in size
Target sequence (P51450 whole entry, looked up, the tested form may be a part): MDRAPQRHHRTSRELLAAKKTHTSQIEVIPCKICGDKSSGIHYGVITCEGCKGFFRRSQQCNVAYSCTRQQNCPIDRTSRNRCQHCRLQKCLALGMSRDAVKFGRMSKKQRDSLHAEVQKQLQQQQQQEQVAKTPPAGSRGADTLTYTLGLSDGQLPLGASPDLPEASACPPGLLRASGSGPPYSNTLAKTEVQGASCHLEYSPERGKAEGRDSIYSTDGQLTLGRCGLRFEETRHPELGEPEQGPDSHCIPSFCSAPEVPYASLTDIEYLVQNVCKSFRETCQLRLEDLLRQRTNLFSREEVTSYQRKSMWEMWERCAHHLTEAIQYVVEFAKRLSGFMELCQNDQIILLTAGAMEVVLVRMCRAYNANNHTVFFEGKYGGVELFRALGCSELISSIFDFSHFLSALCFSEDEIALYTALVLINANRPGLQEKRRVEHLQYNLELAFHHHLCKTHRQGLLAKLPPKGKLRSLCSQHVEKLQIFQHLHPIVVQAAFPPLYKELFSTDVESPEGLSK
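Stable Schneider cell line, Gal4 DNA-binding domain fused to ROR gamma, UAS-luciferase. Cmpd 1 hr RT → CuSO4 700 uM final → 20 hr RT → luciferase reagent 10 min → luminescence.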
Gal4-VP16 FLuc: VP16 counterscreen qHTS for inhibitors of ROR gamma transcriptional activity; Drosophila S2 Gal4-VP16 UAS-luciferase, luminescence, 20 h; Potency, µM (highest dose often 53.6 µM), inactives show at the top dose activity, negative = inhibition, actives largely listed as inhibitors; 3.5% of 310,000 active; AID 2546, 2010;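 further: Gal4-VP16 expression switched on by copper sulfate through the metallothionein promoter; potency means the concentration at half of the fitted maximal effect; on the % scale 0 is the no-effect control and ±100 the full control effect; nearly all actives have a fitted effect of over 50% in size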
ERG-DNA inh: qHTS for Small Molecule Inhibitors of the ERG Ets/DNA interaction; Transcriptional regulator ERG (Homo sapiens), P11308; fluorescence polarization, His-ERG Ets domain / labelled DNA; Potency, µM (series often up to 76.9 µM), without a hit: at the top dose FP activity, negative = inhibition, usual class: inhibitors; 0.028% of 370,000 active; active means well fitted inhibition curve with a large enough effect in the polarisation, with a control signal flat; inconclusive means small, poorly fitted or top-dose-only effect, or effect the other way, or a change in a side signal; inactive means no such curve, though single readings can be large or run the other way; the % refers to the polarisation;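 further: polarization taken with two DNA probes labelled with fluorescein and Texas red; potency means the concentration at half of the fitted maximal effect; % of control where 0% means no effect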
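His-tagged ERG Ets domain (1 uM in the protein solution; 300mM KCl, 50mM Tris-HCl, 1mM EDTA, 1mM DTT, pH 7.5) received compound, then a probe mix of 5 nM fluorescein-DNA and 100nM Texas-615-DNA. Fluorescence polarization was read for both dyes.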
a7 integrin act: qHTS for Activators of Integrin-Mediated Alleviation for Muscular Dystrophy; Potency, µM (doses to about 38.3 µM), for the others: at the top dose activation, hits mostly activators; 0.064% of 350,000 active; alpha7betagal myoblasts, beta-gal FDG fluorescence, 48 h;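 further: potency means the concentration at half of the fitted maximal effect; 100% = response of the positive control SU9516; nearly all actives have a fitted effect of over 60% in size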
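alpha7betagal+/- myoblasts (passage 13, 250/well) treated 48 h at 37C with compounds at 1:260 dilution of DMSO stock. Lysed, then beta-galactosidase activity read as FDG fluorescence (ex 480/em 540) after 30 min, with pre-read for autofluorescence.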
* = called active by the depositor; [ ] = another dose, or the depositor's remark. Unless noted, the call rests on the fitted dose curve; in most records, active means well fitted curve in the direction sought with a large enough effect; inconclusive means small, poorly fitted or top-dose-only effect, or another doubt; inactive means no such curve, though single readings can be large; an effect the other way counts as inactive or inconclusive.

How did Cc1cccc(NS(=O)(=O)c2nnc(NC(=O)c3ccc(Cl)cc3)s2)c1 do in these assays?
Giardia killer: -2; RORgamma inh: 27%; Gal4-VP16 FLuc: -1%; ERG-DNA inh: 5%; a7 integrin act: 5%

How did CN(C)c1ccc(CNc2ncnc3sccc23)cc1 do in these assays?
Giardia killer: -18; RORgamma inh: inconclusive; Gal4-VP16 FLuc: 7.1µM*; ERG-DNA inh: 1%; a7 integrin act: -60%

Results for COCCNC(=S)Nc1ccc([N+](=O)[O-])cc1C ?
Giardia killer: 3; RORgamma inh: inconclusive; Gal4-VP16 FLuc: inconclusive; ERG-DNA inh: -7%; a7 integrin act: 15%

What do the screens show for `CCCCCCCCCCOC(=O)C[N+](C)(C)C/C=C(/C)Cl`?
Giardia killer: -4; RORgamma inh: 14%; Gal4-VP16 FLuc: 22µM*; ERG-DNA inh: 7%; a7 integrin act: -28%

How did CCC(=O)OCCNc1cc(SCCC(=O)OC)c2nonc2c1[N+](=O)[O-] do in these assays?
Giardia killer: -4; RORgamma inh: -11%; Gal4-VP16 FLuc: inconclusive; ERG-DNA inh: -9%; a7 integrin act: 24%

Results for CN1CCN(c2ccc(NC(=O)CSc3nnnn3-c3ccccc3Cl)cc2)CC1 ?
Giardia killer: -3; RORgamma inh: -1%; Gal4-VP16 FLuc: -2%; ERG-DNA inh: 9%; a7 integrin act: -58%

What do the screens show for `CCc1nnc(NC(=O)C2COc3ccccc3O2)s1` (centres undefined)?
Giardia killer: -3; RORgamma inh: -32%; Gal4-VP16 FLuc: -7%; ERG-DNA inh: 12%; a7 integrin act: inconclusive

Results for Cc1ccc(C(=O)NC(=S)NNC(=O)c2ccc([N+](=O)[O-])cc2)cc1 ?
Giardia killer: -1; RORgamma inh: inconclusive; Gal4-VP16 FLuc: 11µM*; ERG-DNA inh: -9%; a7 integrin act: -33%

How did COc1ccccc1C(=O)N/N=C1/NC(=O)CC(C(=O)Nc2ccccc2)S1 (centres undefined) do in these assays?
Giardia killer: -4; RORgamma inh: -11%; Gal4-VP16 FLuc: 4%; ERG-DNA inh: 4%; a7 integrin act: 0%

How did O=C(ONc1ccc(N=NC(=O)c2ccccc2O)cc1)c1ccccc1 do in these assays?
Giardia killer: inconclusive; RORgamma inh: 7.1µM*; Gal4-VP16 FLuc: 6%[0.365 µM]; ERG-DNA inh: 8%; a7 integrin act: -4%

What do the screens show for `C/C(=N\NC(=O)c1ccncc1)c1ccc(N2CCOCC2)cc1`?
Giardia killer: -12; ERG-DNA inh: 20%; a7 integrin act: 3%

How did COc1ccc2c(c1)O[C@H](c1ccc3c(c1)OCO3)[C@@H](OC(=O)NS(=O)(=O)c1ccc(C)cc1)C2=O do in these assays?
RORgamma inh: 4%; Gal4-VP16 FLuc: 2%

Results for CCOC(=O)C1(CCc2ccccc2)CCN(Cc2ccccn2)CC1 ?
Giardia killer: 6; RORgamma inh: 5µM*; Gal4-VP16 FLuc: 11µM*; ERG-DNA inh: -2%; a7 integrin act: -8%

What do the screens show for `Cc1ccc(C2NC(=S)NC3=C2C(=O)CCC3)cc1` (centres undefined)?
Giardia killer: -19; RORgamma inh: -7%; Gal4-VP16 FLuc: 10%; ERG-DNA inh: -2%; a7 integrin act: 6%

How did CN(C1=C(NC(=O)c2ccc(Cl)cc2)C(=O)c2ccccc2C1=O)c1ccccc1 do in these assays?
Giardia killer: -6; RORgamma inh: 11µM*; Gal4-VP16 FLuc: 11µM*; ERG-DNA inh: -13%; a7 integrin act: -56%

Results for Cc1cccc(NC(=S)NC2CCCC2)c1C ?
Giardia killer: -1; RORgamma inh: 7.1µM*; Gal4-VP16 FLuc: 7.1µM*; ERG-DNA inh: 0%; a7 integrin act: -19%

Results for NC(=S)NN=C(Cc1ccccc1)Cc1ccccc1 ?
Giardia killer: 8; RORgamma inh: 1.4µM*; Gal4-VP16 FLuc: 5µM*; ERG-DNA inh: -15%; a7 integrin act: 11%

What do the screens show for `COc1ccc(CNC(=O)c2oc3c(c2C)-c2nn(Cc4ccccc4Cl)cc2CC3)cc1`?
ERG-DNA inh: -6%

Results for O=C1N/C(=N/N=C/c2ccccc2O)SC1Cc1ccc(F)cc1 (centres undefined) ?
Giardia killer: 2; RORgamma inh: 2.8µM*; Gal4-VP16 FLuc: 8.9µM*; ERG-DNA inh: -9%; a7 integrin act: -61%
